Source: PubChem BioAssay (Broad Institute)
Rows were chosen to be rich in hits. Some 1.1% of all compounds tested hit in one or more screens of this group.
PrP UTR inh: suppresses PrP 5' UTR mRNA reporter expression; inhibition, % (concentration not given with the values); cell-based PrP 5' UTR mRNA reporter, plate reader; actives 0.35% (n = 340,000); AID 488862; in the data active means inhibition above about 52%
BioA inh: inhibitors of Mycobacterium tuberculosis BioA enzyme | purified M. tuberculosis BioA enzyme, plate reader | actives 0.096% (n = 360,000) | inhibition, % at 9.99 µM; in the data active means inhibition above about 40%; inconclusive means no clear call, values can overlap the other calls
FadD28 FP inh: M. tuberculosis FadD28 bisubstrate binding inhibition. FadD28 bisubstrate probe binding, fluorescence polarization. inhibition, % at 12.5 µM. actives 0.22% (n = 360,000); in the data active means inhibition above about 8.5%, passing the limit was not always enough; inconclusive means no clear call, values can overlap the other calls
Y pestis TopoI: blocks Yersinia pestis topoisomerase I activity; Y. pestis Topo-I cleavage product accumulation, plate reader; activity, % at 10 µM; actives 0.064% (n = 360,000); in the data active means activity above about 50%, passing the limit was not always enough; inconclusive means no clear call, values can overlap the other calls
PfHsp40 yeast: compounds rescuing yeast from Plasmodium falciparum HSP40 toxicity; growth rescue, % at 12.5 µM; AID 504582; actives 0.68% (n = 340,000); S. cerevisiae expressing PfHsp40, growth rescue, ATP luminescence; in the data active means growth rescue above about 28%, passing the limit was not always enough; inconclusive means no clear call, values can overlap the other calls;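 further: yeast W303a lacking pdr1 and pdr3 grown in galactose medium; growth measured after three days at 30 °C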
PrP 5UTR single: prion 5' UTR mRNA inhibition, cherry-pick retest. shares compounds with PrP UTR inh. cell-based prion protein 5' UTR reporter, plate reader. actives 48% (n = 1,100). inhibition, % at 2.5 µM; in the data active means inhibition above about 54%; inconclusive means no clear call, values can overlap the other calls
A number is an active result.

COc1cc2cc(C(=O)N3CC(COS(C)(=O)=O)c4ccc(O)cc43)[nH]c2c(OC)c1OC (configuration not stated) was read as PrP UTR inh 96.5, FadD28 FP inh inactive, Y pestis TopoI inactive, PfHsp40 yeast 63.4 and PrP 5UTR single 97.5.
Screening COc1cc(SC)ccc1C(=O)Nc1ncc(C)s1 returned PrP UTR inh 74.1, FadD28 FP inh inactive, Y pestis TopoI inactive, PfHsp40 yeast inactive and PrP 5UTR single 69.2.
Screening O=C(CSc1ncnc2ccccc12)Nc1cccc(S(=O)(=O)N2CCCC2)c1 returned PrP UTR inh 85.1, BioA inh inactive, FadD28 FP inh inactive, Y pestis TopoI inactive, PfHsp40 yeast inactive and PrP 5UTR single inactive.
For N#C[C@H]1[C@@H](c2ccc(/C=C/c3ccccc3)cc2)[C@@H](CO)N1C(=O)Cc1ccccn1 the results were BioA inh inactive.
Screening O=C(NC1CCCCC1)N1CCN(c2ccccc2)CC1 returned PrP UTR inh 67, BioA inh inactive, FadD28 FP inh inactive, Y pestis TopoI inactive, PfHsp40 yeast inactive and PrP 5UTR single inactive.
CCc1ccc(NC(=O)c2cnn3ccccc23)cc1 was read as PrP UTR inh 51, BioA inh inactive, FadD28 FP inh inactive, Y pestis TopoI inactive, PfHsp40 yeast inactive and PrP 5UTR single inconclusive.
Screening Cc1ccc2oc(C(=O)Nc3ccc(S(=O)(=O)Nc4onc(C)c4C)cc3)c(C)c2c1 returned PrP UTR inh inactive, BioA inh inactive, FadD28 FP inh inactive, Y pestis TopoI inactive and PfHsp40 yeast inactive.
Screening CCCNS(=O)(=O)c1ccc(NC(=O)c2cccnc2)cc1 returned PrP UTR inh inactive, BioA inh inactive, FadD28 FP inh inactive, Y pestis TopoI inactive and PfHsp40 yeast inactive.
For Cc1cc(/C=C2\SC(=S)N(C)C2=O)c(C)n1-c1ccc(O)cc1 the results were PrP UTR inh 76, FadD28 FP inh inactive, Y pestis TopoI inactive, PfHsp40 yeast 450 and PrP 5UTR single 77.
Cc1occc1C(=O)NC1CCCc2ccccc21 (configuration not stated) was read as PrP UTR inh inactive, BioA inh inactive, FadD28 FP inh inactive, Y pestis TopoI inactive and PfHsp40 yeast inactive.
Screening CCOC(=O)C(C)Oc1cccc2c(=O)n(CC(=O)NCc3ccccc3)ccc12 (configuration not stated) returned PrP UTR inh 75.4, BioA inh inactive, FadD28 FP inh inactive, Y pestis TopoI inactive, PfHsp40 yeast inactive and PrP 5UTR single 88.0.
CC1CCC/C=C/C2CC(O)CC2C(O)/C=C/C(=O)O1 (configuration not stated) was read as PrP UTR inh 82.9, BioA inh inactive, FadD28 FP inh inactive, Y pestis TopoI inactive, PfHsp40 yeast inactive and PrP 5UTR single 87.6.
For Cc1noc(C)c1NC(=O)N(C)C[C@@H]1Oc2ccc(NC(=O)CCCCCC(=O)Nc3ccccc3N)cc2CC(=O)N([C@@H](C)CO)C[C@@H]1C the results were BioA inh inactive.
O=C(c1ccc2c(c1)OCO2)N1CCN(c2ccc(Cl)cc2)CC1 was read as PrP UTR inh inactive, FadD28 FP inh inactive, Y pestis TopoI inactive and PfHsp40 yeast inactive.
`COc1cc2c(c(OC)c1OC)-c1ccc(OC)c(=O)cc1C(NC(=O)c1ccccc1)CC2` (configuration not stated) gave PrP UTR inh inactive, FadD28 FP inh inactive, Y pestis TopoI inactive and PfHsp40 yeast inactive.
Screening COc1cc2c3c(c1)C(C)=CC(C)(C)N3C(=O)C2=O returned PrP UTR inh 79.5, FadD28 FP inh inactive, Y pestis TopoI inactive, PfHsp40 yeast inactive and PrP 5UTR single inactive.
For CCOC(=O)c1c(C)[nH]c(C(=O)N/N=C/c2cc([N+](=O)[O-])ccc2O)c1C the results were PrP UTR inh inactive, BioA inh inactive, FadD28 FP inh inactive, Y pestis TopoI inactive and PfHsp40 yeast inactive.
`Cc1ccc(CCC(=O)Nc2ncc(Cc3cccc(Cl)c3Cl)s2)o1` gave PrP UTR inh 53.0, BioA inh inactive, FadD28 FP inh inactive, Y pestis TopoI inactive, PfHsp40 yeast inactive and PrP 5UTR single 88.7.
Cc1ccc(S(=O)(=O)N(C)C[C@H]2Oc3ccc(NC(=O)CCN4CCOCC4)cc3C(=O)N([C@H](C)CO)C[C@H]2C)cc1 was read as BioA inh inactive.
`COC(=O)CSc1n[nH]c(=S)s1` gave PrP UTR inh inactive, BioA inh inactive, FadD28 FP inh inactive, Y pestis TopoI inactive and PfHsp40 yeast inactive.
For CCOC(=O)C(C)Oc1cccc2c(=O)n(CC(=O)NCc3ccc(F)cc3)ccc12 (configuration not stated) the results were PrP UTR inh 79.4, BioA inh inactive, FadD28 FP inh inactive, Y pestis TopoI inactive, PfHsp40 yeast inactive and PrP 5UTR single 90.8.
Screening CC(=O)CCC(=O)NCCc1ccccc1F returned PrP UTR inh 85, BioA inh inactive, FadD28 FP inh inactive, Y pestis TopoI inactive, PfHsp40 yeast inactive and PrP 5UTR single inactive.
`Cc1ccc(C(=O)O/N=C(\N)c2ccccn2)cc1C` gave PrP UTR inh 87, BioA inh inactive, FadD28 FP inh inactive, Y pestis TopoI inactive, PfHsp40 yeast inactive and PrP 5UTR single 77.
Cc1nc(-c2ccc(S(=O)(=O)Nc3cccc(S(N)(=O)=O)c3)s2)cs1 was read as PrP UTR inh inactive, BioA inh inactive, FadD28 FP inh inactive, Y pestis TopoI inactive and PfHsp40 yeast inactive.
CCOC(=O)c1cnc2c(-c3ccccc3OC)c(C)nn2c1C was read as PrP UTR inh 76.5, FadD28 FP inh inactive, Y pestis TopoI inactive, PfHsp40 yeast inactive and PrP 5UTR single inactive.
`Cc1c(C(=O)OCC2CCCO2)[nH]c2c1C(=O)CC(c1ccco1)C2` (configuration not stated) gave PrP UTR inh inactive, BioA inh inactive, FadD28 FP inh inactive, Y pestis TopoI inactive and PfHsp40 yeast inactive.
`Cc1ccccc1N=Nc1c(N)n[nH]c1N` gave PrP UTR inh 54.7, BioA inh inactive, FadD28 FP inh inactive, Y pestis TopoI inactive, PfHsp40 yeast inactive and PrP 5UTR single inactive.
Screening C[C@H]1CCC/C=C/C2C[C@H](O)CC2[C@H](O)/C=C/C(=O)O1 (some centres not stated) returned PrP UTR inh 80.9, BioA inh inactive, FadD28 FP inh inactive, Y pestis TopoI inactive, PfHsp40 yeast inactive and PrP 5UTR single 89.6.
For C[C@H]1CN([C@@H](C)CO)C(=O)c2cc(-c3ccc(F)cc3)cnc2O[C@H]1CN(C)CC1CCCC1 the results were BioA inh inactive.
`O=S(=O)(c1ccccc1)N1CCCCN2[C@@H](CO)[C@@H](c3ccc(C#Cc4ccccn4)cc3)[C@@H]2C1` gave BioA inh inactive.
Screening CCOc1ccc(C(=O)O/N=C(\N)c2ccccn2)cc1 returned PrP UTR inh 84, BioA inh inactive, FadD28 FP inh inactive, Y pestis TopoI inactive, PfHsp40 yeast inactive and PrP 5UTR single 92.
For C[C@@H]1CN([C@H](C)CO)C(=O)Cc2cc(NC(=O)NC3CCCCC3)ccc2O[C@H]1CN(C)Cc1ccc(Oc2ccccc2)cc1 the results were BioA inh inactive.
